# In PMC7862700, “An all-to-all approach to the identification of sequence-specific readers for epigenetic DNA modifications on cytosine”:
# Experiments:
# Assay in all cases: DAPPL (digital affinity profiling via proximity ligation, sequencing); 10 mM Tris-HCl pH 7.5, 50 mM NaCl, 1 mM DTT, 4% glycerol, room temperature, 30 min; GST-TFs on glutathione beads, 16-mer random dsDNA library, 0.1% formaldehyde crosslink after washing; high values mean tight binding
# [1] = molecular target: T1, FLI1 (Homo sapiens, UniProt Q01543 1-452); conditions: protein: recombinant; tags: N-terminal GST; dsDNA, one strand shown
# T1 sequence: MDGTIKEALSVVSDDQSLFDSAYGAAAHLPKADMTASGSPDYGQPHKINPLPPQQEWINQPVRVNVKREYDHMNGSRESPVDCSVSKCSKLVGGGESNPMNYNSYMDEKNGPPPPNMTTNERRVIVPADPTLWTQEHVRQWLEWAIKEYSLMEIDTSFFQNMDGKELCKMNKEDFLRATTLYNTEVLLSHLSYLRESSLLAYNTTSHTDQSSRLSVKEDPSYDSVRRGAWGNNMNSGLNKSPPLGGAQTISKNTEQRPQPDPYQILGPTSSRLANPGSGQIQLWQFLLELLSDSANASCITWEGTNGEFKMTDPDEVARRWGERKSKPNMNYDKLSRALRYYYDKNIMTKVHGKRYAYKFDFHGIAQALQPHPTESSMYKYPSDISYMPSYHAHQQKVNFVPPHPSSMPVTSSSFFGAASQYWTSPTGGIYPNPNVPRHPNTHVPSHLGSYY
# Procedure, shortened: (§1)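 Human transcription factors were made in yeast as GST fusions, captured on glutathione beads and barcoded with DNA. With a tag-only sample included, the pool was incubated with 200 nmole of a random double-stranded 16-mer DNA library in Tris/NaCl/DTT/glycerol buffer at room temperature for 30 min, then crosslinked with 0.1% formaldehyde after washing, ligated by proximity, amplified and sequenced. For binding signal, each hexamer's read frequency for a factor is divided by its frequency for the tag-only sample.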
# [2] = molecular target: T2, ELK1 (Homo sapiens, UniProt P19419 1-428); conditions: protein: recombinant; tags: N-terminal GST; dsDNA, one strand shown
# T2 sequence: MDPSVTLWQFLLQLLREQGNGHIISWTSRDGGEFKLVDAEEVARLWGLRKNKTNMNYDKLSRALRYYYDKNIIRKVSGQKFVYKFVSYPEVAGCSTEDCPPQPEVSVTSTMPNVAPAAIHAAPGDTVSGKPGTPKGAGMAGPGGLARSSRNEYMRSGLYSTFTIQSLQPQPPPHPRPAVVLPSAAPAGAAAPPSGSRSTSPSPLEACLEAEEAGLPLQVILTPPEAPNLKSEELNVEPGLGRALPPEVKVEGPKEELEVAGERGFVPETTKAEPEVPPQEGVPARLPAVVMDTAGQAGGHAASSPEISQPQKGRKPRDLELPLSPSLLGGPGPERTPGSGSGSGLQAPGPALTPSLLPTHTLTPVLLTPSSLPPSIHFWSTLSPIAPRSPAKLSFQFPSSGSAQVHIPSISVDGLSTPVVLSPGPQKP
# Procedure, shortened: as §1
# [3] = molecular target: T3, GABPA (Homo sapiens, UniProt Q06546 1-454); conditions: protein: recombinant; tags: N-terminal GST; dsDNA, one strand shown
# T3 sequence: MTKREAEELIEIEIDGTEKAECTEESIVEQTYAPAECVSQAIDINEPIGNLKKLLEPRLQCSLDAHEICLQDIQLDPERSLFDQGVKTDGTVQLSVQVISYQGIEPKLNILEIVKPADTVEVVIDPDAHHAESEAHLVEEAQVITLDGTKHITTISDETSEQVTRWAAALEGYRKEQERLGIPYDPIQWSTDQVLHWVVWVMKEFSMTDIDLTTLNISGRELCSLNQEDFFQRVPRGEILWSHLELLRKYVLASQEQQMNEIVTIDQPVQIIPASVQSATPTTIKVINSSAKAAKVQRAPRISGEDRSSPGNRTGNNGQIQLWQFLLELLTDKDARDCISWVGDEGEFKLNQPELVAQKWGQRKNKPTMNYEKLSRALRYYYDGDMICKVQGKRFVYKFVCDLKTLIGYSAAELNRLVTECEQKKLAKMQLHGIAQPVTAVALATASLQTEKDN
# Procedure, shortened: as §1
# [4] = molecular target: T4, ERG (Homo sapiens, UniProt P11308 1-479); conditions: protein: recombinant; tags: N-terminal GST; dsDNA, one strand shown
# T4 sequence: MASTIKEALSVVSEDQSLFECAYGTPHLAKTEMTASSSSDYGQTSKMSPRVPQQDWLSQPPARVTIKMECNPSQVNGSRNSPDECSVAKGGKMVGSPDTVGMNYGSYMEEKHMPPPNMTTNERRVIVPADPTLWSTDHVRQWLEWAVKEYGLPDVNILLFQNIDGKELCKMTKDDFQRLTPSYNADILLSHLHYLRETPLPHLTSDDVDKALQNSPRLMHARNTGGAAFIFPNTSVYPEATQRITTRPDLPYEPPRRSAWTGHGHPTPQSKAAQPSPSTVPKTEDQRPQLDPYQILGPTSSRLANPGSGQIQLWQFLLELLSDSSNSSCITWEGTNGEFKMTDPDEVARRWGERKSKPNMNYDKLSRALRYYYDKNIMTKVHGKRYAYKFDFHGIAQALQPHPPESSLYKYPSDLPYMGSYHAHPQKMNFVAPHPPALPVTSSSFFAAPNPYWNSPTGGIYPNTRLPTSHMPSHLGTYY
# Procedure, shortened: as §1
# [5] = molecular target: ELF1 (Homo sapiens, UniProt P32519 1-619); conditions: protein: recombinant; tags: N-terminal GST; dsDNA, one strand shown
# Procedure, shortened: as §1
# [6] = molecular target: T5, EHF (Homo sapiens, UniProt Q9NZC4 1-300); conditions: protein: recombinant; tags: N-terminal GST; dsDNA, one strand shown
# T5 sequence: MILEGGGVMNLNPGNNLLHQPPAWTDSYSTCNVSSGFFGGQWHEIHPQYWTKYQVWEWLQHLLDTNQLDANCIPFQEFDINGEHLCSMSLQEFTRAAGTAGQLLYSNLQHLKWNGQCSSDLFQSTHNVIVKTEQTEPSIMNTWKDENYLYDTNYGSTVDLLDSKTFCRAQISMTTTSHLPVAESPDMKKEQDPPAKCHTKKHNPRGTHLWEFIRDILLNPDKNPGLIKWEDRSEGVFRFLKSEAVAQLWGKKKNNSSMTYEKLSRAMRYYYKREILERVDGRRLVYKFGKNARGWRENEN
# Procedure, shortened: as §1
# [7] = molecular target: SPI1 (Homo sapiens, UniProt P17947 1-270); conditions: protein: recombinant; tags: N-terminal GST; dsDNA, one strand shown
# Procedure, shortened: as §1
# [8] = molecular target: SPIB (Homo sapiens, UniProt Q01892 1-262); conditions: protein: recombinant; tags: N-terminal GST; dsDNA, one strand shown
# Procedure, shortened: as §1
# [9] = molecular target: T6, ELK3 (Homo sapiens, UniProt P41970 1-407); conditions: protein: recombinant; tags: N-terminal GST; dsDNA, one strand shown
# T6 sequence: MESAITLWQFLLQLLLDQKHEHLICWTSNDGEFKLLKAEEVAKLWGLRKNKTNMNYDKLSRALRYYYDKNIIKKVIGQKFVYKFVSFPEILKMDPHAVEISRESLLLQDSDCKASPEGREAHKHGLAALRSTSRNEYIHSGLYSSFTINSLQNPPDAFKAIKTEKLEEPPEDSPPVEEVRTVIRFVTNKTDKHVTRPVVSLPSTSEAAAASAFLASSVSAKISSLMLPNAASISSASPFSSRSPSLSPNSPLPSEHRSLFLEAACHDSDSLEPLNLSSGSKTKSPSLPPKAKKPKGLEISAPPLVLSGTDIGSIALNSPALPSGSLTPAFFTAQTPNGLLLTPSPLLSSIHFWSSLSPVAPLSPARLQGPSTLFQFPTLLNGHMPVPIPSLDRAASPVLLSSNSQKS
# Procedure, shortened: as §1
# [10] = molecular target: T7, FEV (Homo sapiens, UniProt Q99581 1-238); conditions: protein: recombinant; tags: N-terminal GST; dsDNA, one strand shown
# T7 sequence: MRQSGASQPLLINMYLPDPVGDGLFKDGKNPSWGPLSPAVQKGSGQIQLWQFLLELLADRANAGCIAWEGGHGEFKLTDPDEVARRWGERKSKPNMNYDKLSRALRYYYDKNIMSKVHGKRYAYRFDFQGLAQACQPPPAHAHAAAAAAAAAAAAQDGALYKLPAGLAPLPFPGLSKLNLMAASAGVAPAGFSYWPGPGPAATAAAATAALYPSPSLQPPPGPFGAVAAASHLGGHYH
# Procedure, shortened: as §1
# [11] = molecular target: ETV5 (Homo sapiens, UniProt P41161 1-510); conditions: protein: recombinant; tags: N-terminal GST; dsDNA, one strand shown
# Procedure, shortened: as §1
# [12] = molecular target: HSF1 (Homo sapiens, UniProt Q00613 1-529); conditions: protein: recombinant; tags: N-terminal GST; chain copies: 3; dsDNA, one strand shown
# Procedure, shortened: as §1
# [13] = molecular target: T8, SPIC (Homo sapiens, UniProt Q8N5J4 1-248); conditions: protein: recombinant; tags: N-terminal GST; dsDNA, one strand shown
# T8 sequence: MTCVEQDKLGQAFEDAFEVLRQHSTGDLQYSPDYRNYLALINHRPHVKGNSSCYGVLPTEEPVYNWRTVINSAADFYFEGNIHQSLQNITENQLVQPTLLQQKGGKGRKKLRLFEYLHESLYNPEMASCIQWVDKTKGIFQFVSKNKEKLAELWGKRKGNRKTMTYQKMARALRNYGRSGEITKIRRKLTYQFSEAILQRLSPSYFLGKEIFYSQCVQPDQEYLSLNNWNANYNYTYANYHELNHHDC
# Procedure, shortened: as §1
# [14] = molecular target: ELF4 (Homo sapiens, UniProt Q99607 1-663); conditions: protein: recombinant; tags: N-terminal GST; dsDNA, one strand shown
# Procedure, shortened: as §1
# [15] = molecular target: T9, ELK4 (Homo sapiens, UniProt P28324-2 1-405); conditions: protein: recombinant; tags: N-terminal GST; dsDNA, one strand shown
# T9 sequence: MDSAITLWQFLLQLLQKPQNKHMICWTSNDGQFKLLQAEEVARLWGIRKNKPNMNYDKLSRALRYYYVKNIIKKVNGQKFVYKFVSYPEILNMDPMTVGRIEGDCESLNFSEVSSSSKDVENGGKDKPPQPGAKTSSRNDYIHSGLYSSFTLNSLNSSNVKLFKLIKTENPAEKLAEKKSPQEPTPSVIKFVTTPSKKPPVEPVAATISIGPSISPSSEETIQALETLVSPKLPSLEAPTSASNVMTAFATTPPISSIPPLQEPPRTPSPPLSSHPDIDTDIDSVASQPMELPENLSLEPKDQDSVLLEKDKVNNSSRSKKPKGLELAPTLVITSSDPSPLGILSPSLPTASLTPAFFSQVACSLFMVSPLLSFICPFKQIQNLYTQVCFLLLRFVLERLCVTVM
# Procedure, shortened: as §1
# [16] = molecular target: T10, ETV2 (Homo sapiens, UniProt O00321 1-342); conditions: protein: recombinant; tags: N-terminal GST; dsDNA, one strand shown
# T10 sequence: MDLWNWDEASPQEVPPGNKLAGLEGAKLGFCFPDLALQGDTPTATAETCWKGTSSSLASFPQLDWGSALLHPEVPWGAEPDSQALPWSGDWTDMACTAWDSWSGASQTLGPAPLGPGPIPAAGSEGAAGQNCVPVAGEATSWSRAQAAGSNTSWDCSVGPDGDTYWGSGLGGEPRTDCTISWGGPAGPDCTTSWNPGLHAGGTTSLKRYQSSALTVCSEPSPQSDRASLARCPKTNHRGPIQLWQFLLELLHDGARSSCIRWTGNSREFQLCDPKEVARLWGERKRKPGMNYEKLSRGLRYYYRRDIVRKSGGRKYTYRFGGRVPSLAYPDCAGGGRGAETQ
# Procedure, shortened: as §1
# [17] = molecular target: T11, ELF3 (Homo sapiens, UniProt P78545 1-371); conditions: protein: recombinant; tags: N-terminal GST; dsDNA, one strand shown
# T11 sequence: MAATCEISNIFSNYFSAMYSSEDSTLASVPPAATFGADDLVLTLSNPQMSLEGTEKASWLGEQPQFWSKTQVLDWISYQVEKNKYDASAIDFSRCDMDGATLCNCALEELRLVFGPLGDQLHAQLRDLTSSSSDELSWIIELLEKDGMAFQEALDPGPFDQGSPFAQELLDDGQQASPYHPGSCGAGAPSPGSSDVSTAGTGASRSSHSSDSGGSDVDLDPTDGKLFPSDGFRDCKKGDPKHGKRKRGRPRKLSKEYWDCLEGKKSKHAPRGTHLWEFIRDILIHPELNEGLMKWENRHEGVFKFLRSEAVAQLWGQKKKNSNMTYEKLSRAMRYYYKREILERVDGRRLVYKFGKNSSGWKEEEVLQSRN
# Procedure, shortened: as §1
# [18] = molecular target: CRX (Homo sapiens, UniProt O43186 1-299); conditions: protein: recombinant; tags: N-terminal GST; dsDNA, one strand shown
# Procedure, shortened: as §1
# [19] = molecular target: ETV1 (Homo sapiens, UniProt P50549 1-477); conditions: protein: recombinant; tags: N-terminal GST; dsDNA, one strand shown
# Procedure, shortened: as §1
# CRX, sequence (O43186 whole entry): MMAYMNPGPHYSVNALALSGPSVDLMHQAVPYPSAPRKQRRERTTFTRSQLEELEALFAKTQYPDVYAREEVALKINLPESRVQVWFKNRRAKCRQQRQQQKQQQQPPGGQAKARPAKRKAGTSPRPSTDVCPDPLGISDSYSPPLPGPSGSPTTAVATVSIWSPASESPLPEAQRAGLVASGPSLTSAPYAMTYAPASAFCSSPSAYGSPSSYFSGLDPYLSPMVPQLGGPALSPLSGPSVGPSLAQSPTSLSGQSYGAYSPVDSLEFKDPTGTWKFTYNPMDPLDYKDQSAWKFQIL
# ELF1, sequence (P32519 whole entry): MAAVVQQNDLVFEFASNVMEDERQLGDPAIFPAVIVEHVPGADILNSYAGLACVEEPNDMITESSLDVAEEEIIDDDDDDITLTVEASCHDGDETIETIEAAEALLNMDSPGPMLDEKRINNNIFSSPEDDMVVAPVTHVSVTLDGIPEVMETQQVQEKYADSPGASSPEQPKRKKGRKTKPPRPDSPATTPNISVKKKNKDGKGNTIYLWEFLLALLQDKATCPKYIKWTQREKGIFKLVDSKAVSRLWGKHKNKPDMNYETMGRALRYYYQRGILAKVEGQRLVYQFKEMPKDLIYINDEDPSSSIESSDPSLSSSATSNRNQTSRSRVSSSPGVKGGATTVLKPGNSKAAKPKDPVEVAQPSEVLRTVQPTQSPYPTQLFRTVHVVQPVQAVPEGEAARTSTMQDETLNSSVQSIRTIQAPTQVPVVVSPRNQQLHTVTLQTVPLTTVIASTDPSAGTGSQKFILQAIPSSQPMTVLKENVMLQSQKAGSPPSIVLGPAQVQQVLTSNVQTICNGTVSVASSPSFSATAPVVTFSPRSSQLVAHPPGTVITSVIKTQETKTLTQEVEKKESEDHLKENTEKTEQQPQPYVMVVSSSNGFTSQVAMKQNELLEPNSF
# ELF4, sequence (Q99607 whole entry): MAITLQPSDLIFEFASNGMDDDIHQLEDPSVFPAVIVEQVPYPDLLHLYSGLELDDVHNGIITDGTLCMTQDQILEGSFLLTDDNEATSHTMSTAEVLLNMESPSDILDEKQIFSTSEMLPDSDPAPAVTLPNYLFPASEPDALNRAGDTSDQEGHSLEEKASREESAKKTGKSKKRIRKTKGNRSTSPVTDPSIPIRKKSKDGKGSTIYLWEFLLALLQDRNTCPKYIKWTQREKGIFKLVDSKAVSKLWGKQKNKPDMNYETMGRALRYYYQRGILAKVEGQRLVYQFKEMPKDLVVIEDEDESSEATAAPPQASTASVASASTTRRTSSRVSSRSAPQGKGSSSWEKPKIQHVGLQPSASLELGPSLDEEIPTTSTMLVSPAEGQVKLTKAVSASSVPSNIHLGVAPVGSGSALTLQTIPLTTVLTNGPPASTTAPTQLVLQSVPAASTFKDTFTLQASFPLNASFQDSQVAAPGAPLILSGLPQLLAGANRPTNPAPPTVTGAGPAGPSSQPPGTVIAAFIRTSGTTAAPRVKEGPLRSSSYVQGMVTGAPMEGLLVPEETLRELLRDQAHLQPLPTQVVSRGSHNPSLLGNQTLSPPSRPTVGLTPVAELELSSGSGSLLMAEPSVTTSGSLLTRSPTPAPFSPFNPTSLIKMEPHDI
# HSF1, sequence (Q00613 whole entry): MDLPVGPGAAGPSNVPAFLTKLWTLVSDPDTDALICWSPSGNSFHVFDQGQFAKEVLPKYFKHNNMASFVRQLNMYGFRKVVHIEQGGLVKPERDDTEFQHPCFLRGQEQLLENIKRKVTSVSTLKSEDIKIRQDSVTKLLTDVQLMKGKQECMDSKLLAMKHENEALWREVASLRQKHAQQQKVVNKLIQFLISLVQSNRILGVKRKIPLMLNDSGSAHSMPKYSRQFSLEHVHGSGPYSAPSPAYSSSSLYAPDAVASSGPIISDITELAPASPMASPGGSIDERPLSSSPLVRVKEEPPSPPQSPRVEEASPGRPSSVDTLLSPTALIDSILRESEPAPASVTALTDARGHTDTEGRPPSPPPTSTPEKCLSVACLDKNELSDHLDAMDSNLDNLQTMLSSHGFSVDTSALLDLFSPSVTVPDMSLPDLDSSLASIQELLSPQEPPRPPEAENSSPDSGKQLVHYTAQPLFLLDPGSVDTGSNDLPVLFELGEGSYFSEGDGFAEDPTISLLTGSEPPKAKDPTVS
# SPIB, sequence (Q01892 whole entry): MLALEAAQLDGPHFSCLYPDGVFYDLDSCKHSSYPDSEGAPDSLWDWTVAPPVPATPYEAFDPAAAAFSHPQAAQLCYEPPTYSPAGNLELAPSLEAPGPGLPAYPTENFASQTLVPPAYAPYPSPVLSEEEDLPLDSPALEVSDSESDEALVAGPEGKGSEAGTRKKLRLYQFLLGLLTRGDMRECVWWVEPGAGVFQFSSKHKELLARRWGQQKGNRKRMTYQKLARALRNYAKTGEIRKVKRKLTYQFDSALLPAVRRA
# ETV1, sequence (P50549 whole entry): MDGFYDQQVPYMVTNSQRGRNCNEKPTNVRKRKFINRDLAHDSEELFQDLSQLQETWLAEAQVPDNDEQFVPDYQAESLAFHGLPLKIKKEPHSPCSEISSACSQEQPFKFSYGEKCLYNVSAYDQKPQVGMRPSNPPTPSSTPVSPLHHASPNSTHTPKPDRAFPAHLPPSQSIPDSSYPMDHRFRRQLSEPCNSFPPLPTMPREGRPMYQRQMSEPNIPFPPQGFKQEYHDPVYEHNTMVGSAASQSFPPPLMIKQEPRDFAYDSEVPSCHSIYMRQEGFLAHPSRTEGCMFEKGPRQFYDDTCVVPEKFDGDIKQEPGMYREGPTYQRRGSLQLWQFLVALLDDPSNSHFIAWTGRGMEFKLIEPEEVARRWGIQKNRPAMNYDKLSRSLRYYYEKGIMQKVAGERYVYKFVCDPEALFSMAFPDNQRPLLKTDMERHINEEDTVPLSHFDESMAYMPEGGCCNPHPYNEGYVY
# ETV5, sequence (P41161 whole entry): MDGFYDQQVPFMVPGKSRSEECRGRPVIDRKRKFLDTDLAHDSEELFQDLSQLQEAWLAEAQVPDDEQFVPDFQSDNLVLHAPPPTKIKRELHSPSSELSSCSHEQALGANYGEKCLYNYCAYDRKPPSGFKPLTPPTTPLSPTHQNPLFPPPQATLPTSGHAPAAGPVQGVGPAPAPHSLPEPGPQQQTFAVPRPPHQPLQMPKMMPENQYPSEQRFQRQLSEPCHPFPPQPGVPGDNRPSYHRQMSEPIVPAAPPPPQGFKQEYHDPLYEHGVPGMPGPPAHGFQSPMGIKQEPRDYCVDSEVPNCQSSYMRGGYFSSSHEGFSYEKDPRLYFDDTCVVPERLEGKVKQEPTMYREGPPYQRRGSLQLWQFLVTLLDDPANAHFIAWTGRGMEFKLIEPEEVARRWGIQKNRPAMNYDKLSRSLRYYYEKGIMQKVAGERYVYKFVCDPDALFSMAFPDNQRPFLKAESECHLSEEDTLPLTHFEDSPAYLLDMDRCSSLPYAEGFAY
sequence,measurement,setting,value
ATACGA,binding signal,[1],"1.09 fold enrichment (6-mer frequency, TF over GST control)"
same,binding signal,[2],"1.12 fold enrichment (6-mer frequency, TF over GST control)"
same,binding signal,[3],"1.1 fold enrichment (6-mer frequency, TF over GST control)"
same,binding signal,[4],"1.14 fold enrichment (6-mer frequency, TF over GST control)"
same,binding signal,[5],"1.14 fold enrichment (6-mer frequency, TF over GST control)"
same,binding signal,[6],"1.12 fold enrichment (6-mer frequency, TF over GST control)"
same,binding signal,[7],"1.08 fold enrichment (6-mer frequency, TF over GST control)"
same,binding signal,[8],"1.09 fold enrichment (6-mer frequency, TF over GST control)"
same,binding signal,[9],"1.23 fold enrichment (6-mer frequency, TF over GST control)"
same,binding signal,[10],"1.16 fold enrichment (6-mer frequency, TF over GST control)"
same,binding signal,[11],"1.17 fold enrichment (6-mer frequency, TF over GST control)"
same,binding signal,[12],"1.22 fold enrichment (6-mer frequency, TF over GST control)"
same,binding signal,[13],"1.01 fold enrichment (6-mer frequency, TF over GST control)"
same,binding signal,[14],"1.21 fold enrichment (6-mer frequency, TF over GST control)"
same,binding signal,[15],"1.08 fold enrichment (6-mer frequency, TF over GST control)"
same,binding signal,[16],"1.05 fold enrichment (6-mer frequency, TF over GST control)"
same,binding signal,[17],"1.08 fold enrichment (6-mer frequency, TF over GST control)"
same,binding signal,[18],"1.17 fold enrichment (6-mer frequency, TF over GST control)"
same,binding signal,[19],"1.19 fold enrichment (6-mer frequency, TF over GST control)"
